Results as given in PMC12820563, “FoxP3 forms a head-to-head dimer in vivo and stabilizes its multimerization on adjacent microsatellites”.
Whole data set: some 16,000 sequences, median “rpm ratio (pull-down/input)” near 0.5, cut for the highest 2% near 5.5. The full list was thinned out, with the highest values kept by preference.

target: T1, MBP-FoxP3dN (Mus musculus, UniProt Q99JB6 188-423); test: PD-seq (MBP pull-down with sequencing); 20 mM Tris-HCl pH 7.5, 100 mM NaCl, 1.5 mM MgCl2, 0.4 uM protein, 0.1 uM dsDNA library, 30 min, room temperature, amylose pull-down; high values mean tight binding; conditions: protein: recombinant; tags: His6-MBP; chain copies: 2; dsDNA, one strand shown
T1 sequence: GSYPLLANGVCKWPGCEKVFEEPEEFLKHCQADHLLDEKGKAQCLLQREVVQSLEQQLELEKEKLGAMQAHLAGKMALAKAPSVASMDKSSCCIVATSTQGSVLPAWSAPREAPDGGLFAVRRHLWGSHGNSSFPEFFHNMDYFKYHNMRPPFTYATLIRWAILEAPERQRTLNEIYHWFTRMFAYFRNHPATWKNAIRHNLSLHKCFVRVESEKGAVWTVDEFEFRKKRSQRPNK
Procedure, shortened: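 His6-MBP-tagged mouse FoxP3 or FoxP1 fragment lacking the N-terminus, expressed in E. coli, was mixed at 0.4 µM with 0.1 µM Klenow-filled double-stranded degenerate DNA library. Incubation was 30 min at room temperature in Tris pH 7.5 buffer with NaCl and MgCl2. Complexes were caught on amylose resin and washed three times; DNA was released with proteinase K, PCR-barcoded and Illumina-sequenced. Binding is reads-per-million enrichment, pull-down over input, with replicates pooled.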

Sequence | binding signal
GATGATTGTTCTCCCAGCTGATGAATTGCGGGGGTCGAGTAAACAAATTTTCCTAATCTTTCTGTTCAAGCGCCATCTAC | 0.984 RPM ratio (pull-down/input)
GATGATTGTTCTCCCAGCTGATGAATTGTGTGCGTCGAGTAAACAAATTTTCCTAATCTTTCTGTTCAAGCGCCATCTAC | 2.16 RPM ratio (pull-down/input)
GATGATTGTTCTCCCAGCTGATGAATTTTTGTTATCGAGTAAACAAATTTTCCTAATCTTTCTGTTCAAGCGCCATCTAC | 2.29 RPM ratio (pull-down/input)
GATGATTGTTCTCCCAGCTGATGAATTCGCCTCCTCGAGTAAACAAATTTTCCTAATCTTTCTGTTCAAGCGCCATCTAC | 2.15 RPM ratio (pull-down/input)
GATGATTGTTCTCCCAGCTGATGAATTTGCATTTTCGAGTAAACAAATTTTCCTAATCTTTCTGTTCAAGCGCCATCTAC | 5.38 RPM ratio (pull-down/input)
GATGATTGTTCTCCCAGCTGATGAATTGTGTTATTCGAGTAAACAAATTTTCCTAATCTTTCTGTTCAAGCGCCATCTAC | 7.88 RPM ratio (pull-down/input)
GATGATTGTTCTCCCAGCTGATGAATTTCTGTTTTCGAGTAAACAAATTTTCCTAATCTTTCTGTTCAAGCGCCATCTAC | 1.13 RPM ratio (pull-down/input)
GATGATTGTTCTCCCAGCTGATGAATTCTCAGCTTCGAGTAAACAAATTTTCCTAATCTTTCTGTTCAAGCGCCATCTAC | 0.293 RPM ratio (pull-down/input)
GATGATTGTTCTCCCAGCTGATGAATTGTATCTGTCGAGTAAACAAATTTTCCTAATCTTTCTGTTCAAGCGCCATCTAC | 1.2 RPM ratio (pull-down/input)
GATGATTGTTCTCCCAGCTGATGAATTACAAGCTTCGAGTAAACAAATTTTCCTAATCTTTCTGTTCAAGCGCCATCTAC | 0.518 RPM ratio (pull-down/input)
GATGATTGTTCTCCCAGCTGATGAATTGCGCAATTCGAGTAAACAAATTTTCCTAATCTTTCTGTTCAAGCGCCATCTAC | 5.72 RPM ratio (pull-down/input)
GATGATTGTTCTCCCAGCTGATGAATTGAGTACTTCGAGTAAACAAATTTTCCTAATCTTTCTGTTCAAGCGCCATCTAC | 0.524 RPM ratio (pull-down/input)
GATGATTGTTCTCCCAGCTGATGAATTTATCTGATCGAGTAAACAAATTTTCCTAATCTTTCTGTTCAAGCGCCATCTAC | 0.374 RPM ratio (pull-down/input)
GATGATTGTTCTCCCAGCTGATGAATTTTTTGGCTCGAGTAAACAAATTTTCCTAATCTTTCTGTTCAAGCGCCATCTAC | 0.204 RPM ratio (pull-down/input)
GATGATTGTTCTCCCAGCTGATGAATTTGCATGATCGAGTAAACAAATTTTCCTAATCTTTCTGTTCAAGCGCCATCTAC | 1.63 RPM ratio (pull-down/input)
GATGATTGTTCTCCCAGCTGATGAATTGTAATTGTCGAGTAAACAAATTTTCCTAATCTTTCTGTTCAAGCGCCATCTAC | 2.31 RPM ratio (pull-down/input)
GATGATTGTTCTCCCAGCTGATGAATTGCAGCATTCGAGTAAACAAATTTTCCTAATCTTTCTGTTCAAGCGCCATCTAC | 5.93 RPM ratio (pull-down/input)

Sequence | binding signal
GATGATTGTTCTCCCAGCTGATGAATTATGTCTGTCGAGTAAACAAATTTTCCTAATCTTTCTGTTCAAGCGCCATCTAC | 1.14 RPM ratio (pull-down/input)
GATGATTGTTCTCCCAGCTGATGAATTTATTTTCTCGAGTAAACAAATTTTCCTAATCTTTCTGTTCAAGCGCCATCTAC | 5.54 RPM ratio (pull-down/input)
GATGATTGTTCTCCCAGCTGATGAATTGTTGCATTCGAGTAAACAAATTTTCCTAATCTTTCTGTTCAAGCGCCATCTAC | 7.63 RPM ratio (pull-down/input)
GATGATTGTTCTCCCAGCTGATGAATTGCTCACATCGAGTAAACAAATTTTCCTAATCTTTCTGTTCAAGCGCCATCTAC | 0.686 RPM ratio (pull-down/input)
GATGATTGTTCTCCCAGCTGATGAATTTGCCATTTCGAGTAAACAAATTTTCCTAATCTTTCTGTTCAAGCGCCATCTAC | 2.91 RPM ratio (pull-down/input)
GATGATTGTTCTCCCAGCTGATGAATTTCGCTTGTCGAGTAAACAAATTTTCCTAATCTTTCTGTTCAAGCGCCATCTAC | 3.29 RPM ratio (pull-down/input)
GATGATTGTTCTCCCAGCTGATGAATTAACAAATTCGAGTAAACAAATTTTCCTAATCTTTCTGTTCAAGCGCCATCTAC | 0.494 RPM ratio (pull-down/input)
GATGATTGTTCTCCCAGCTGATGAATTACCAGGCTCGAGTAAACAAATTTTCCTAATCTTTCTGTTCAAGCGCCATCTAC | 0.357 RPM ratio (pull-down/input)
GATGATTGTTCTCCCAGCTGATGAATTCAGCGCCTCGAGTAAACAAATTTTCCTAATCTTTCTGTTCAAGCGCCATCTAC | 1.17 RPM ratio (pull-down/input)
GATGATTGTTCTCCCAGCTGATGAATTCGCATTATCGAGTAAACAAATTTTCCTAATCTTTCTGTTCAAGCGCCATCTAC | 3.53 RPM ratio (pull-down/input)
GATGATTGTTCTCCCAGCTGATGAATTGTGGCTGTCGAGTAAACAAATTTTCCTAATCTTTCTGTTCAAGCGCCATCTAC | 1.13 RPM ratio (pull-down/input)
GATGATTGTTCTCCCAGCTGATGAATTCCTGCATTCGAGTAAACAAATTTTCCTAATCTTTCTGTTCAAGCGCCATCTAC | 5.61 RPM ratio (pull-down/input)
GATGATTGTTCTCCCAGCTGATGAATTATATTTGTCGAGTAAACAAATTTTCCTAATCTTTCTGTTCAAGCGCCATCTAC | 5.66 RPM ratio (pull-down/input)
GATGATTGTTCTCCCAGCTGATGAATTAGGCACGTCGAGTAAACAAATTTTCCTAATCTTTCTGTTCAAGCGCCATCTAC | 1.03 RPM ratio (pull-down/input)
GATGATTGTTCTCCCAGCTGATGAATTTTTTGAATCGAGTAAACAAATTTTCCTAATCTTTCTGTTCAAGCGCCATCTAC | 0.229 RPM ratio (pull-down/input)
GATGATTGTTCTCCCAGCTGATGAATTACGATCATCGAGTAAACAAATTTTCCTAATCTTTCTGTTCAAGCGCCATCTAC | 0.571 RPM ratio (pull-down/input)
